Drawing on PubChem BioAssay AID652104 (National Center for Advancing Translational Sciences (NCATS), 2013), this text covers Potency and growth rescue (activation) for 65 molecules.

The campaign covered roughly 410,000 compounds. About 7,200 (1.8%) were called active. Entries that show only a call come without a potency. Another 7% or so got no clear call; they are omitted. Calls follow the shape of the dose curve; as a rule, active = well fitted activation curve with a large enough effect; inconclusive = small, poorly fitted or top-dose-only effect, or another doubt; inactive = no such curve, though single readings can be large or run the other way. The full list was thinned out, with actives kept by preference.
Potency is read from the fitted curve at half-maximal effect.

This experiment is described as follows: qHTS of TDP-43 Inhibitors. Also: nearly all actives have a fitted effect of over 50% in size. The following applies: TDP-43 expressing yeast growth rescue, BacTiter-Glo, 24 h; series mostly up to 46.1 µM. The method, boiled down: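 Cell-based yeast growth screen: TDP-43 expression induced in galactose, inoculum OD600=0.02 after raffinose pregrowth to mid-log. Read-out BacTiter-Glo luminescence at 24 hr, 30 deg C; inhibition of toxicity seen as signal increase.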
As to `CCCCC(=O)OC1=CN(Cc2ccccc2)S(=O)(=O)c2ccccc21`, the Potency entry was “inactive”. Turning to `COc1cc([N+](=O)[O-])ccc1NC(=O)COC(=O)CCOc1ccc(C)cc1`, the Potency is 17.8 µM (active). Still for that read-out and setting: the result for `CCOC(=O)c1c(NC(=O)c2cc(CC)on2)sc(C(C)=O)c1C` reads “inactive”. Same read-out and setting: the value for `COc1cccc(CNC(=O)CSc2c3c(nc4cc(Cl)ccc24)CCCC3)c1` was “inactive”. `Cc1ccc(Nc2ccc3cc(S(=O)(=O)N4CCCCC4)ccc3n2)cc1F`: the Potency entry is “inactive”. On the same count and under the same terms, the value for `COc1ccc(CNc2nc(-c3ccc(Cl)cc3)cc(C(F)(F)F)n2)cc1` was “inactive”; that for `COc1cccc(-c2nnc3n(CCc4ccccc4)c(=O)c4ccccc4n23)c1O` was “inactive”. For the molecule `O=S(=O)(Nc1ccc(OC(F)(F)F)cc1)c1cccc2nonc12`, the Potency was 11.2 µM (active).

Regarding `Cc1ccc(Cl)cc1NC(=O)/C(C#N)=C\c1cn(Cc2ccc(F)cc2)c2ccccc12`, the Potency result is “inactive”. The same measure, in the same setting: the value for `COc1cccc(C(=O)c2sc3nc(-c4ccccc4)cc(C(F)(F)F)c3c2N)c1` was “inactive”. Same read-out and setting: the result for `Cc1ccc2c(N)c(C(=O)c3ccccc3)sc2n1` reads 14.1 µM (active). As for `CCOC(=O)C1=C(CC)OC(N)=C(C#N)C1c1ccc(F)cc1F` (stereo not given), the Potency result was “inactive”. On the same count and under the same terms, the result for `CCNS(=O)(=O)c1cc(-c2nnc(Nc3cccc(C(F)(F)F)c3)c3ccccc23)ccc1C` reads “inactive”; that for `O=C(CSc1nn(-c2ccc(F)cc2)c(=S)s1)NC1CCS(=O)(=O)C1` (stereo not given), “inactive”; that for `Cc1ccc(C(=O)N2CCc3cc(CNC(=O)c4ccc(Br)cc4)ccc32)cc1`, “inactive”. The same measure, in the same setting: the value for `COc1ccc(CCNc2cc(C)nc3c(-c4ccc(Cl)cc4)c(C)nn23)cc1OC` was 20 µM (active); that for `COc1cccc(CNC(=O)C(=O)NCC(c2cccs2)S(=O)(=O)c2ccccc2)c1` (stereo not given) was “inactive”; that for `COc1ccc(OC)c(CCNC(=O)CCCn2c(=O)c3cccn3c3cccnc32)c1` was “inactive”. In the case of `Cn1c(=O)c2sccc2n2c(CCC(=O)NCc3ccccc3Cl)nnc12`, the Potency result is “inactive”.

Consider `COc1ccccc1NC(=O)c1oc2ccccc2c1NC(=O)C(C)C`, for which the Potency entry was “inactive”. For the molecule `CN(C(=O)c1cc2c(=O)n3ccccc3nc2s1)C1CCCCC1`, the Potency was 14.1 µM (active). Same read-out and setting: the value for `Cc1ccccc1Cn1c(C)c(C(=O)NCc2cccc(C(F)(F)F)c2)sc1=O` was “inactive”; that for `O=C(COc1ccccc1F)NNC(=O)c1cc(Br)ccc1Cl` was “inactive”; that for `CCOC(=O)c1c(C)oc2ccc(N(C(=O)c3ccncc3)S(=O)(=O)c3ccc(CC)cc3)cc12` was “inactive”. Same read-out and setting: the value for `CCC(=O)Nc1cccc(-c2nc3cc(C)ccc3o2)c1` was 14.1 µM (active); that for `O=C(Nc1cc(C(F)(F)F)ccc1Cl)c1ccc2c(c1)CCN2S(=O)(=O)c1ccccc1` was “inactive”.

For the molecule `O=C(CN1C(=O)CCn2nc(-c3ccccc3)cc21)NCc1ccccc1`, the growth rescue (activation) was 18.2% [at 9.22 µM] (inactive).

`Cc1nn(-c2ccccc2)c(-n2cccc2)c1C(=O)O`: the Potency entry is “inactive”.

Turning to `CCOC(=O)c1ccc(NC(=O)CC2C(=O)N(c3cccc(OC)c3)C(=O)N2C2CCCCC2)cc1` (stereo not given), the Potency entry was “inactive”.

Take `COc1ccc(C2=CC(c3ccccc3Cl)n3nc(-c4ccc(Cl)cc4)nc3N2)cc1` (stereo not given): the Potency result is “inactive”. Same read-out and setting: the result for `CCn1cc2nc(SCc3ccccc3Cl)n(CCc3ccccc3)c(=O)c2n1` reads “inactive”; that for `O=S(=O)(c1ccc2nc(N3CCN(c4cccc(Cl)c4)CC3)ccc2c1)N1CCCCC1`, “inactive”; that for `Cc1ccccc1NC(=O)CN1C(=O)C(C)(C)c2ccccc21`, “inactive”. The same measure, in the same setting: the value for `CCOc1ccc(N(CC)S(=O)(=O)N2CCCC(C(=O)Nc3ccc(C(C)=O)cc3)C2)cc1` (stereo not given) was “inactive”; that for `Cc1ccc(C(=O)Nc2ccc(C(=O)O)cc2)cc1S(=O)(=O)Nc1ccccc1` was “inactive”. `CCc1ccc(S(=O)(=O)n2ccnc2)cc1`: the Potency result is “inactive”. Take `O=C(CSCc1ccc([N+](=O)[O-])cc1)NCCSCc1ccccc1`: the Potency was 20 µM (active). Turning to `CCCCNC(=O)c1ccc(-n2c(=S)[nH]c3ccccc3c2=O)cc1`, the Potency entry is “inactive”. For `CCn1c(CN2C(=O)CSc3ccccc32)n[nH]c1=S`, the Potency result was “inactive”. `Cc1ccccc1N(C(=O)CNC(=O)c1cccs1)C(C(=O)NC1CCCC1)c1ccncc1` (stereo not given): the Potency entry was “inactive”. Still for that read-out and setting: the value for `CCOC(=O)c1cccc(NS(=O)(=O)c2cc(-c3cnc(C)o3)ccc2OC)c1` was “inactive”.

Consider `Cc1nn2c(=O)cc(COC(=O)c3cccc(NC(=O)COc4ccccc4Cl)c3)nc2s1`, for which the Potency result was “inactive”. For the molecule `CN(C)c1cccc(C(=O)Nc2nc3ccc(S(=O)(=O)NC(C)(C)C)cc3s2)c1`, the growth rescue (activation) is 6.18% [at 9.22 µM] (inactive).

For the molecule `CN1C(=O)c2[nH]nc(-c3ccc(F)cc3)c2C1c1ccccn1` (stereo not given), the Potency result was “inactive”. With `CC(=O)Nc1cnc(-c2ccc(O)cc2C)cn1`, the Potency entry was “inactive”. With `Cc1ccc(CN2CC(N3CCC(Cc4ccccc4)CC3)CS2(=O)=O)cc1` (stereo not given), the Potency entry was “inactive”. The same measure, in the same setting: the result for `COc1ccc(-c2onc(C)c2C)cc1S(=O)(=O)NCc1cccs1` reads “inactive”.

Take `CN=C(c1ccccc1)c1c(C)cccc1C`: the Potency entry was “inactive”.

Take `COC(=O)CN1C(=O)CSc2ccc(S(=O)(=O)Nc3cc(C)ccc3C)cc21`: the Potency result was “inactive”. For `CC(C)(C)NC(=O)NC(=O)COC(=O)Cc1ccc(Cl)cc1Cl`, the Potency was 35.5 µM (active). As to `COC(=O)N/N=C/c1ccc(-c2ccc(Cl)c(Cl)c2)o1`, the Potency is 12.6 µM (active). Regarding `CCc1cccc(CC)c1NC(=O)Cn1c(=O)c(-c2cc(C)ccc2NC(C)=O)nc2ccccc21`, the Potency entry was “inactive”. Still for that read-out and setting: the value for `O=C(/C=C/c1ccccc1)N1CCN(Cc2cc(=O)n3nc(-c4ccccc4F)sc3n2)CC1` was “inactive”. On the same count and under the same terms, the value for `CC1(C)Cc2ccccc2/C(=C/C(=O)c2ccccc2)N1` was 12.6 µM (active).

For the molecule `COc1cccc(C(O)c2ncc(-c3ccc4ccccc4c3)[nH]2)c1` (stereo not given), the Potency entry is “inactive”. For `COc1cc(OC)cc(C(=O)NNC(=O)CNC(=O)c2ccc(Br)o2)c1`, the Potency entry is “inactive”.

Turning to `Cc1ccc(CSc2nc3ccsc3c(=O)n2CCC(C)C)cc1`, the Potency entry was “inactive”. Same read-out and setting: the result for `COc1ccc2oc(C(=O)NCc3ccco3)c(C)c2c1` reads 12.6 µM (active); that for `CC(C)Oc1c(Br)cc(Br)cc1/C=N/NC(N)=S`, “inactive”; that for `COc1cccc(N2CCN(S(=O)(=O)c3cc(Br)cc4c3N(C(=O)C3CC3)CC4)CC2)c1`, “inactive”.

Regarding `Cc1cccc(N2CCN(C(=O)c3ccc4c(c3)CCN4S(=O)(=O)c3ccccc3)CC2)c1C`, the Potency entry was “inactive”.

Turning to `CCc1ccccc1NC(=O)/C(=C/c1ccccc1)c1ccccc1`, the Potency entry is “inactive”. Same read-out and setting: the value for `COc1cc(OC)c(NC(=O)c2cc(S(=O)(=O)N3CCCC3)cn2C)cc1Cl` was “inactive”; that for `CCNC(=O)N1CCN(S(=O)(=O)c2ccc3c(c2)OCCCO3)CC1` was “inactive”. Same read-out and setting: the result for `COc1ccccc1CNC(=O)c1cc(-c2cc(F)ccc2OC)n[nH]1` reads 22.4 µM (active).
